From PubChem BioAssay AID2685 (National Center for Advancing Translational Sciences (NCATS), 2010)
The campaign covered roughly 320,000 compounds. About 2,100 (0.66%) were called active. About 53% were inconclusive and are not listed. Calls follow the shape of the dose curve; as a rule, active = well fitted inhibition curve with a large enough effect in the signal ratio, with a control signal flat (not every such curve was filed as active); inconclusive = small, poorly fitted or top-dose-only effect, or effect the other way, or a change in a side signal; inactive = flat fitted curve, though single readings scatter; the % refers to the signal ratio. The full list was thinned out, with actives kept by preference.

Assay: qHTS Assay for Lipid Storage Modulators in Drosophila S3 Cells;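 as to cell number change: cells counted by Cell Tracker Red CMTPX staining in the red channel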; as to lipid storage change, negative = inhibition: % is scaled to controls: 0 for no effect and ±100 for the full control effect
Conditions: BODIPY lipid droplet fluorescence, 18-24 h, cells fed with added oleic acid; cell number change: measured here: cell count max response; series mostly up to 46.1 µM
Procedure, shortened: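 Drosophila S3 cells got compounds at several concentrations plus oleic acid (400 uM solution). Laser-scanning cytometry with 488 nm excitation read lipid droplets at 500-530 nm and cells at 575-640 nm. Percent activity was relative to 20 uM Triacsin C.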
Potency is read from the fitted curve at half-maximal effect.

SMILES	Potency	cell number change [%]	lipid storage change, negative = inhibition
COCCCNC(=O)CS(=O)Cc1nc(-c2ccccc2C)oc1C (stereo unspecified)	inactive	-1.92	
O=[N+]([O-])c1ccc(N2CCCCC2)cc1	inactive	7.1	
O=S(=O)(c1ccccc1)N1N=C(c2ccc(Br)cc2)CC1c1ccco1 (stereo unspecified)	16.4 µM (active)	13.4	
COc1cccc(CNC(=O)c2cc(C3CC3)nc3c2cnn3C(C)C)c1	inactive	5.87	
O=C(N[C@@H](Cc1ccccc1)C(=O)OCc1ccccc1)c1nc[nH]c1C(=O)N[C@@H](Cc1ccccc1)C(=O)OCc1ccccc1	3.26 µM (active)		
CCn1cc(C(=O)NCC(OC)OC)c(=O)c2cc(S(=O)(=O)N3CCOCC3)ccc21	inactive		
Cc1c(OCC(=O)NCCCN2CCCC2=O)ccc2c3c(c(=O)oc12)CCCC3	8.2 µM (active)	-7.37	
C=CCNC(=S)NNC(=O)C(CCCC)CC(O)COCC(C)C (stereo unspecified)	inactive	6.35	
COc1ccccc1C(=O)Nc1ccc(Br)c2cccnc12	1.64 µM (active)	-27.2	
Cc1cc(=O)[nH]c(SCC(=O)N2CCCCC2)n1	inactive	4.95	
COc1ccc(-c2nc(CN3CCC(C(=O)NCC4CCCO4)CC3)c(C)o2)cc1OC (stereo unspecified)	inactive		
O=C(Nc1ccc(Cl)cc1)Nn1cnnc1	inactive	8.74	
COc1ccc(/C=C/C(=O)N2CCN(c3ccccc3)CC2)cc1S(=O)(=O)N1CCOCC1	inactive		
O=[N+]([O-])c1ccccc1/C=N\N1CCN(c2ccccc2)CC1	inactive	0.964	
O=C(Nc1cccc(C(F)(F)F)c1)c1cccnc1N1CCN(CCO)CC1	inactive		
O=C(COC(=O)c1cccc(S(=O)(=O)N2CCCC2)c1)Nc1ccccc1	inactive		
COc1ccc(OC)c(C(=O)CSc2nnc(Cc3cccs3)n2C)c1	inactive	-18.3	
CNC(=O)c1ncoc1-c1ccc(Cl)cc1	inactive	12.8	
Cc1ccc(/C=C2/SC(=S)N(C3CCCCC3)C2=O)o1	inactive	14.1	
Cc1cc2occ(CC(=O)NCc3cccs3)c2cc1C(C)C	1.46 µM (active)	-2.8	
Cc1cccc(-c2nnc(SCC(=O)O)n2Cc2ccccc2)c1	inactive	-0.739	
CC(=O)c1cccc(NC(=O)CSc2nnc(-c3ccncc3)o2)c1	inactive	13.1	
O=C(CC1Sc2ccccc2NC1=O)Nc1cccc(-c2nnc3n2CCCCC3)c1 (stereo unspecified)	inactive	4.38	

SMILES	Potency	cell number change [%]	lipid storage change, negative = inhibition
O=C(CN1C(=O)NC2(CCCC2)C1=O)Nc1cc(S(=O)(=O)N2CCOCC2)ccc1OCC(F)(F)F	inactive	18	
O=C(NCc1cccc(Cl)c1)C1CCC(=O)N(CCN2CCOCC2)C1 (stereo unspecified)	inactive	19	
COc1ccc(/C=C2\SC(=S)N(CCCC(=O)N3CCCCC3CCO)C2=O)cc1 (stereo unspecified)	inactive	-3.77	
COCC1CCN(C(=O)c2ccc(OC)c(OC3CCN(C(C)C)CC3)c2)CC1	inactive	13.3	
C/C(=N\NS(=O)(=O)c1ccc([N+](=O)[O-])cc1)c1c[nH]c2ccccc12	inactive	-0.495	
Cc1cc(C)nc(SCC(=O)Nc2nccs2)n1	inactive	13.1	
S=c1[nH]nc(-c2ccncc2)n1/N=C/c1cccc2ccccc12	inactive	15.5	
C=C(c1ccccc1)c1ccc(N(C)C)cc1	inactive	1.48	
COc1ccc(CC2S/C(=N/N=C/c3ccc(O)cc3)NC2=O)cc1 (stereo unspecified)	inactive	8.53	
CC(=O)c1cccc(NS(=O)(=O)c2ccc(N/C=C/C(=O)c3ccc(F)cc3)cc2)c1	inactive	-28.4	
COc1ccc(OC(=O)NCCc2ccccc2)cc1	inactive		
COc1ccc(NC2CCCN(C(=O)CCOc3ccccc3)C2)cc1 (stereo unspecified)	inactive	2.67	
Cc1ccc(C)n1NC(=O)c1ccccc1	inactive	1.97	
Cn1c(=O)n(C)c2cc(CN3C(=O)OC(C)(C)C3(C)O)ccc21 (stereo unspecified)	inactive		
CC(C)(C)c1ccc(C(=O)NCc2ccccc2)cc1	inactive	-10.5	
COc1ccc(-n2c(=O)c(CCC(=O)N3CCN(c4ccccc4O)CC3)nc3ccccc32)cc1	inactive	-25.6	
COc1ccc(N2CCN(CC(=O)c3ccc(Cl)cc3)CC2)cc1	6.51 µM (active)		
Cc1ccccc1CN1CCC(n2nccc2NC(=O)CCOc2ccccc2)CC1	inactive		
Cc1cc(C(=O)Nc2ccc3c(c2)OCCO3)ccc1[N+](=O)[O-]	inactive	0.293	
COc1ccc(NC(=O)Cn2ccc3c(OC)cccc3c2=O)cc1	inactive	0.407	
COc1ccc(NS(=O)(=O)c2ccc3oc(=S)[nH]c3c2)cc1	inactive	5.85	
O=C(Nc1cc(=O)[nH]c2ncnn12)c1ccccc1	inactive	-8.14	
CN1CCN(c2ncnc3sc(-c4ccccc4)cc23)CC1	inactive	24.2	

SMILES	Potency	cell number change [%]	lipid storage change, negative = inhibition
CN(C)S(=O)(=O)Nc1cc(F)cc(F)c1	inactive	-8.31	
CC(NC(=O)C12CC3CC(CC(C3)C1)C2)C(=O)N/N=C/C1=C(N2CCOCC2)C(=C\c2cccc([N+](=O)[O-])c2)/CC1 (stereo unspecified)	13 µM (active)	4.98	
Cc1ccc(N2CC(NC(=O)C(=O)c3c[nH]c4ccccc34)CC2=O)cc1C (stereo unspecified)	inactive	20.5	
COC(=O)c1sc(NC(=O)C2c3ccccc3Oc3ccccc32)c(C(=O)OC)c1C	inactive	5.22	
CCOC(=O)CSc1nc(C)cc(C)n1	23.1 µM (active)	4.86	
CC(C)(C)c1ccc(C(=O)Nc2cccc3ncccc23)cc1	14.6 µM (active)		
Cc1ccc2ncnc(Nc3ccccc3)c2c1	inactive	-8.5	
CCOc1cccc(CNCCO)c1OCc1ccc(Cl)cc1	inactive	-0.0822	
O=C(CC1C(=O)NCCN1Cc1c(F)cccc1Cl)NCCCn1ccnc1 (stereo unspecified)	inactive	8.35	
CCC(C)c1ccccc1NC(=O)c1[nH]c(C)c(C(C)=O)c1C (stereo unspecified)	inactive	-4.58	
O=C(O)C1CC=CCC1C(=O)Nc1cccc(F)c1 (stereo unspecified)	inactive		
CC(C)C12CN3CC(C(C)C)(CN(C1)C3(C)C)C2=O	inactive	8.23	
Cn1cc(CNC(=O)c2ccc(OC3CCN(Cc4ccccn4)CC3)cc2)cn1	inactive		
O=c1[nH]cnc2c1cnn2Cc1ccccc1Cl	inactive		
CCc1cc(=O)oc2c3c(cc(OCC(=O)NCc4cccnc4)c12)OC(C)(C)CC3	7.31 µM (active)	1.59	
CC(C)c1ccc(S(=O)(=O)N2CCN(C(=O)C3CC3C)CC2)cc1 (stereo unspecified)		13.5	9.88% [at 0.0737 µM] (inactive)
COc1ccc(CCNC(=O)CN2C(=O)c3ccccc3S2(=O)=O)cc1OC	23.1 µM (active)	-27.6	
O=C(O)CN(c1ccccc1)C1SC(=O)NC1=O (stereo unspecified)	7.31 µM (active)	-8.43	
O=C(NC1CCCCC1)C1CCCN(S(=O)(=O)c2ccc(F)cc2)C1 (stereo unspecified)	inactive	2.52	
Cc1ccccc1CN1C[C@@H]2C[C@@H](c3cnc(N4CCOCC4)s3)N3CCC[C@@]23C1=O	inactive	3.26	
CSc1ncc2c(n1)-c1cc(C)ccc1SC2	inactive	-11.4	
Cc1cc2ncn(-c3ncnc4sc5c(c34)CCCC5)c2cc1C	inactive	8.27	
CC(=O)NC(=S)Nc1ccc(NC(=S)NC(=O)/C=C/c2ccco2)cc1	inactive	15.8	

SMILES	Potency	cell number change [%]	lipid storage change, negative = inhibition
C(=N\Nc1ccc(-n2ccnc2)nn1)/c1ccccc1	inactive		
C=CC(C)N1C(=O)S/C(=C\c2ccc(N3CCOCC3)cc2C)C1=O (stereo unspecified)	4.11 µM (active)		
Cc1ccc(-c2nc(CN3CCCCC3)cc(CN3CCCCC3)c2O)cc1	inactive	4.96	
COc1ccc(CNC(=O)CSc2n[nH]c(N)n2)cc1	inactive	2.63	
COc1ccccc1CNC(=O)c1sccc1-c1ccccc1	inactive	7.94	
CCOC(=O)[C@@H]1[C@H]2COc3ccccc3[C@H]2N2C(=O)N(c3ccc(Cl)cc3)C(=O)[C@]12C	inactive	10.8	
COc1cccc(CN2CCNC(=O)C2CC(=O)NCc2cn3cccc(C)c3n2)c1OC (stereo unspecified)	inactive	-8.41	
Cc1nnc2c(NC3CCCC3)nc3ccccc3n12	inactive	9.22	
CN1C(=S)SC(C)(C)C1(C)NO (stereo unspecified)	1.64 µM (active)	0.152	
COc1ccc(NC(=O)CN2CCC(C(=O)c3ccc(F)cc3)CC2)c(OC)c1	inactive	-0.87	
O=C(CCN1C(=O)S/C(=C\c2ccccc2)C1=O)NC1CCS(=O)(=O)C1 (stereo unspecified)	inactive	-15.9	
O=C(C1CCN(c2nnc(-n3cccc3)s2)CC1)N1CCCCC1	inactive		
O=S(=O)(c1cccs1)N1CCN(S(=O)(=O)c2cccs2)CC1	inactive	5.37	
O=C(c1ccccc1)N1CCN(c2ncnc3c2cnn3-c2ccccc2)CC1	inactive	-7.55	
Cc1c(C(=O)N(C)Cc2ccccc2)oc2ccc(S(=O)(=O)N3CCCC3)cc12	inactive	-25.2	
C=CCn1c(SCC(=O)Nc2nccs2)nnc1-c1cc2cccc(OC)c2o1	inactive	-25.4	
COC(=O)[C@@H](Cc1ccccc1)NC(=O)[C@H]1CCC(=O)N1C(=O)OCc1ccccc1	7.31 µM (active)	-26.7	
CC(C)(C)OC(=O)NOCC(=O)N(Cc1ccccc1)CC(O)COc1ccccc1 (stereo unspecified)	7.31 µM (active)	-1.25	
COc1ccc(N(CC(=O)Nc2ccc(C)c(C)c2)S(=O)(=O)c2c(C)n[nH]c2C)cc1	inactive	4.08	
Cc1ccc(OCCCCN2CCc3ccccc3C2)cc1	inactive	-8.99	
O=C(CN1CCc2ccccc21)NC(=O)NCc1ccco1	6.51 µM (active)	0.297	
COc1ccc(N2CCN(c3nc4ccccn4c(=O)c3C=O)CC2)cc1	4.61 µM (active)	25.2	
CSc1cccc(NC(=O)C(C)NS(=O)(=O)c2ccc(F)cc2)c1 (stereo unspecified)	inactive		
